CHT block = inhibitors of human choline transporter CHT; B-score at 10 µM; AID 488975, 2010; 0.86% of 310,000 active; CHT-expressing cells, membrane potential dye, choline response; active compounds read low; High affinity choline transporter 1 (Homo sapiens), Q9GZV3;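 active = B-score over 3 SD under the library average, and starting fluorescence ratio not unusually high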;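 also: choline stimulus applied at its EC90 after an EC20 pre-addition; B-score computed on integrated fluorescence ratio after choline addition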
TMEM16A inh = TMEM16A chloride channel inhibitors, primary screen, cell-based, HTS; Anoctamin-1 (Mus musculus), Q8BHY3; HEK293 TMEM16A/YFP iodide influx fluorescence, ionomycin; normalized B-score (activity score, 25-100; higher = stronger inhibition) at 10 µM; 1.2% of 310,000 active;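 active = ratio plate-corrected score three or more library SD toward inhibition, starting fluorescence score within five deviations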;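 also: score derived from kinetic fluorescence span divided by baseline fluorescence per well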
Target sequence (Q8BHY3 whole entry, looked up): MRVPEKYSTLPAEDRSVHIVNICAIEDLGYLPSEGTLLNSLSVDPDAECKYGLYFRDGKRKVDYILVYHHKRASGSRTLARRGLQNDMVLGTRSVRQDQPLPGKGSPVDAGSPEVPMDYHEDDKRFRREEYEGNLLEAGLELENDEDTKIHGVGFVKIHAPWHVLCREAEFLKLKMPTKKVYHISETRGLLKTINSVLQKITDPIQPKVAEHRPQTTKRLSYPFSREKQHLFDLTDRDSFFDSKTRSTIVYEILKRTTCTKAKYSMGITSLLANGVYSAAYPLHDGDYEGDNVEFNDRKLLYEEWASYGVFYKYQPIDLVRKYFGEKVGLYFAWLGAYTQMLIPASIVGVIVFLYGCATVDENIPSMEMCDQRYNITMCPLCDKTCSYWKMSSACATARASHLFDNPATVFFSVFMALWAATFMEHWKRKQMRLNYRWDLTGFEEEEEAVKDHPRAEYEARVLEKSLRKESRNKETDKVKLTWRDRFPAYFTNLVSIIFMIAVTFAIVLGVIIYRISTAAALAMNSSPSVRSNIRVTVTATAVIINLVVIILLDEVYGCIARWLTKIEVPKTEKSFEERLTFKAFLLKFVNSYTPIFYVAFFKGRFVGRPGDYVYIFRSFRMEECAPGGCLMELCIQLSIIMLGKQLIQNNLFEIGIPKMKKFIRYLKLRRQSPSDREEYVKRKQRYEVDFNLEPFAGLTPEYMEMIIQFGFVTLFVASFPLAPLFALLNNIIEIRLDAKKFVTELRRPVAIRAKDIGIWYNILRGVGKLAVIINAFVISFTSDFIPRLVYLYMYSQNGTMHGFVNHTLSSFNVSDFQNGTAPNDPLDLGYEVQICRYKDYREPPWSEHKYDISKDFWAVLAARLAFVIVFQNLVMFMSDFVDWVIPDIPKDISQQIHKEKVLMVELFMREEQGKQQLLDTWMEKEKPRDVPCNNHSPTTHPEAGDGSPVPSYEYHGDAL
Kir21 block = inhibitors of mouse Kir2.1 inward-rectifier potassium channel | Inward rectifier potassium channel 2 (Mus musculus), P35561 | HEK293-Kir2.1, FluxOR thallium flux fluorescence; active compounds read low | B-score at 10 µM | 0.85% of 310,000 active | AID 1672, 2009;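 active = fluorescence ratio B-score at or below minus 3 SD of library scores, with starting-brightness B-score within 2 SD, cut at about -4.2 in these data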;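 also: channel flux triggered by added potassium and thallium sulfate stimulus; B-score of peak minus minimum fluorescence over baseline after thallium stimulus; more negative B-score means stronger Kir2.1 block with less thallium influx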
ANO1 activ = TMEM16A chloride channel activators or potentiators, primary screen, cell-based, HTS; Anoctamin-1 (Mus musculus), Q8BHY3; HEK293 TMEM16A/YFP-H148Q/I152L, iodide quench fluorescence; active compounds read low; B-score at 10 µM; 0.3% of 340,000 active; AID 623877, 2012;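 active = fluorescence-ratio B-score plate-corrected deviation score at least 3 library SD below zero, with starting fluorescence score within 5 deviations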;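 also: channel opened by trigger with iodide after compound preincubation; score built on the fluorescence ratio of max minus min over baseline; more negative score means more quench and so TMEM16A activation or potentiation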
CHT PAM = CHT positive allosteric modulators, primary screen, cell-based, membrane potential dye, choline EC20; B-score at 10 µM; CHT-expressing cells; active compounds read high; LV-AA mutant CHT in HEK293 cells; High affinity choline transporter 1 (Homo sapiens), Q9GZV3; 0.49% of 310,000 active; AID 488977, 2010;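 active = initial fluorescence not abnormally high and integrated response B-score, plate-corrected, over 3 SD above library mean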
GPR7 antag = GPR7 receptor antagonists, primary screen, cell-based, fluorescence, single concentration | 1.1% of 290,000 active | GPR7-expressing cells, fluorescence antagonist assay | Neuropeptides B/W receptor type 1 (Homo sapiens), P48145 | inhibition, % at 4.4 µM; in the data active = inhibition above about 16%, passing the limit was not always enough;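 also: cells stimulated with the agonist NPW; 0% = agonist with vehicle and 100% = vehicle without agonist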
Active calls of the source: *; i = inactive; x = no result given. Shown are actives, neighbours in structure and some others; about 3.7% of the full set was active somewhere.

SMILES	CHT block	TMEM16A inh	Kir21 block	ANO1 activ	CHT PAM	GPR7 antag
OC(CNCc1ccccc1)COc1ccccc1 (stereo not drawn)	i	i	0.09	i	i	x
COc1ccc(-c2cc(C(=O)N3CCc4ccccc4C3)no2)cc1OC	i	i	-0.37	-6.4*	i	-5
Cn1c(-c2ccc(Br)cc2)cnc1NCc1ccc(C#N)cc1	i	i	-0.97	i	i	6
C/C(=N\NC(=O)c1ccc(O)cc1)c1ccc2c(c1)Nc1ccccc1S2	i	25*	0.74	i	i	-10
CCCn1c(COc2ccccc2OC)nc2ccccc21	i	i	-4.3*	i	i	1
CN1CCN(CC(O)Cn2c3ccccc3c3ccccc32)CC1 (stereo not drawn)	i	i	0.03	i	i	15
CN(CCOc1ccccc1Cl)Cc1ccccc1	i	i	-0.62	i	i	5
CCNC(=S)Nn1cnc2ccccc21	i	i	-0.04	i	i	-5
CC(Oc1ccc(F)cc1)C(=O)Nc1ccccc1N1CCCCC1 (stereo not drawn)	i	i	-3.3	-21*	i	-30
COC(=O)CCNC(=O)CCc1ccc(S(=O)(=O)N2CCCCCC2)cc1	x	x	x	i	x	x
COc1cccc(CNC(=O)C(=O)NCC(c2ccco2)N2CCOCC2)c1 (stereo not drawn)	i	i	-0.23	i	i	-9
COc1cc(CCCN2C(=S)NC[C@@H]2CCCCN)cc(OC)c1OC	i	i	-0.25	i	i	-7
O=C1ON=C(c2ccccc2)/C1=C/c1ccccc1	i	i	0.55	i	i	-1
O=C(Nc1ccc(NC(=O)N2CCN(c3ccccc3O)CC2)cc1)N1CCN(c2ccccc2O)CC1	i	i	0.5	i	i	8
CCN1C(=O)c2ccc(C(=O)Nc3c(C)cc(C)cc3C)cc2C1=O	i	i	-0.03	i	i	-19
C/C(=N\Nc1c([N+](=O)[O-])c(C)nn1C)c1ccc(F)cc1F	i	i	0.42	i	i	2
N#CC(C#N)=C(Nc1ccc(F)cc1)SCc1cccc(Br)c1	i	100*	-3.2	i	i	1
Cc1ccc(N/C(N)=N/c2nc(CSc3ccc(C)cc3)cc(=O)[nH]2)cc1	x	x	x	i	x	-14
Fc1ccc(CNCc2ccccc2Cl)cc1	i	i	-0.16	i	i	19*
C#CCOCCOCCOCCNc1nc(N2CCN(C(=O)CCCCCCCCCCNC(=O)[C@H]([C@@H](C)CC)n3cc(CCCCCN)nn3)CC2)nc(N2CCN(C(=O)CCCCCCCCCCNC(=O)[C@@H]([C@H](C)O)n3cc(C)nn3)CC2)n1	i	i	x	-12*	i	x
CCOc1ccc(CN(C)C(=O)c2cccc(S(=O)(=O)N3CCCC3)c2)cc1OC	x	x	x	i	x	x
CN1CCN(CC#CCn2c3ccccc3c3ccccc32)CC1	i	i	-7.1*	i	i	17
Cc1cccc(OCC(=O)Nc2ccc3c(c2)nc(CCN2CCN(c4ccccn4)CC2)n3C)c1	i	100*	-0.1	i	i	-10
Cc1ccc(SCC(=O)OC(C)C(=O)NC2CCCCC2C)c(C)c1 (stereo not drawn)	x	x	x	i	x	x
CS(=O)(=O)c1nc(-c2ccc(Br)cc2)n[nH]1	i	i	-1	i	i	2
SMILES	CHT block	TMEM16A inh	Kir21 block	ANO1 activ	CHT PAM	GPR7 antag
COCCCn1c(=O)c2sccc2n(Cc2cc(C(=O)OC)ccc2OC)c1=O	i	i	0.05	i	i	5
O=C(NC1CCCC1)C(c1ccc(O)cc1)N(CC1CCCO1)C(=O)C1COc2ccccc2O1 (stereo not drawn)	i	i	-1.2	i	i	-9
O=C(CCl)c1ccc2c(c1)CCN2C(=O)C1CC1	i	i	-5.7*	x	i	3
CC(C)CN1CCN(Cc2ccc(C#CC(C)(C)O)cc2)CC1CCO (stereo not drawn)	i	i	-2.4	i	i	-9
O=C(NCC(c1ccco1)N1CCN(c2ccc(F)cc2)CC1)C(=O)NC1CCCC1 (stereo not drawn)	i	i	-0.28	i	i	x
COc1ccc(CCC(=O)Nc2ccc(OC)c(S(=O)(=O)N3CCCCC3)c2)cc1	x	x	x	i	x	x
COc1ccc2cnn(CCOc3cc(C)ccc3C(C)C)c(=O)c2c1OC	i	i	-4.8*	i	i	-7
CC(NC(=O)Cc1ccc(NS(=O)(=O)c2cccc(C(F)(F)F)c2)cc1)c1ccccn1 (stereo not drawn)	i	i	1.9	i	i	-6
Cc1ccc(OCC(=O)Nc2ccccc2N2CCOCC2)c(C)c1	i	i	-8.9*	i	i	3
COCCN(C(=O)c1ccc(N(C)S(=O)(=O)c2ccc(C)cc2)cc1)c1c(N)n(CC(C)C)c(=O)[nH]c1=O	x	x	x	i	x	x
CN(C)c1ccc(/C=C/c2ccc3ccccc3[n+]2C)cc1	i	i	-14*	i	i	0
O=C(O)c1cccc(NC2=C(Cl)C(=O)c3ccccc3C2=O)c1	x	x	-7.3*	i	x	-3
Cc1ccc(NC(=O)CC(O)(C(F)(F)F)C(F)(F)F)c(Br)c1	-5.2*	i	2.4	i	i	-24
COCCNC(=S)N(CCc1c(C)[nH]c2ccccc12)Cc1ccco1	i	i	-4.7*	i	i	9
CC(=O)N1CCN(c2ccc(NCc3ccccc3)cc2)CC1	i	i	-0.83	i	i	-9
Cc1cccc(CCN=c2c([N+](=O)[O-])nn(-c3ccccc3)n2O)c1	i	i	-4.3*	i	i	1
Cc1cc(Br)ccc1OCCNCc1ccccc1	i	i	-10*	i	i	17
Cc1nc2cc(-c3ccc(Cl)cc3)nn2c(NCCN(C)C)c1C	i	i	-4.6*	i	i	-8
O=C(COC(=O)CC(c1ccccc1)c1ccccc1)Nc1ccc(F)c(F)c1	i	100*	-1.1	x	i	-1
O=C(O)CCC(=O)N1CCC(n2nnc3cc(C(F)(F)F)ccc32)CC1	i	i	-0.4	i	i	-14
CCOc1ccc(NC(=O)NCCCn2c(C)nc3cc(C)c(C)cc32)cc1	i	i	-0.2	i	i	13
CCOc1ccc(CN2CCN(Cc3nc4c(s3)CCCC4)CC2CCO)cc1 (stereo not drawn)	i	i	0.47	i	i	-11
S=C(Nc1ccccc1)Nc1ccc(OCc2ccc(Cl)cc2Cl)cc1	i	i	-1.5	i	i	-8
